According to PubChem BioAssay AID1159580 (chemical genetic matrix, 2015):
Several values for one entry are separate records, joined by “and”; a condition that tells them apart may be missing. Equal entries are not always repeated. The whole screen tested about 5,500 compounds, of which about 2,000 (36%) were called active. Not shown: some 18% with an inconclusive outcome. No stated cut-off is given here; in the data, active means normalized growth mostly below about 0.91 (no sharp cut-off); inconclusive means no clear call, values can overlap the other calls; inactive means mostly above about 0.92. The list shows a part of the results.

Test: chemical genetic growth profiling, strain panel (AID 1159580);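 further: tested at 20 µM; growth read once vehicle control cultures reached saturation at 30 °C; 1 = growth at the plate median or of vehicle wells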
Conditions: growth OD

Measured: normalized growth

CS(=O)(=O)Nc1ccc([N+](=O)[O-])cc1Oc1ccccc1
inactive: S. cerevisiae deletion strains, locus YJR066W, strain TOR1, stronger effect = lower value 0.962 | S. cerevisiae deletion strains, locus YJR075W, strain HOC1, stronger effect = lower value 1 | S. cerevisiae deletion strains, locus YKL009W, strain mrt4, stronger effect = lower value 0.944 | S. cerevisiae deletion strains, locus YKL068W, stronger effect = lower value 0.988 | S. cerevisiae deletion strains, locus YKL085W, strain MDH1 (second series), stronger effect = lower value 0.99 | S. cerevisiae deletion strains, locus YKL085W, strain MDH1, stronger effect = lower value 0.99 | S. cerevisiae deletion strains, locus YKL160W, strain elf1, stronger effect = lower value 0.987 | S. cerevisiae deletion strains, locus YKL190W, strain CNB1, stronger effect = lower value 0.983 | S. cerevisiae deletion strains, locus YKR001C, strain vps1, stronger effect = lower value 0.938 | S. cerevisiae deletion strains, locus YKR026C, strain gcn3, stronger effect = lower value 0.987 | S. cerevisiae deletion strains, locus YKR091W, strain srl3, stronger effect = lower value 0.993 | S. cerevisiae deletion strains, locus YLL001W, strain dnm1, stronger effect = lower value 0.975 | S. cerevisiae deletion strains, locus YLL026W, stronger effect = lower value 0.993 | S. cerevisiae deletion strains, locus YLL041C, strain sdh2, stronger effect = lower value 0.995 | S. cerevisiae deletion strains, locus YLR027C, strain aat2, stronger effect = lower value 1 | S. cerevisiae deletion strains, locus YLR039C, strain RIC1, stronger effect = lower value 0.839 | S. cerevisiae deletion strains, locus YLR058C, strain SHM2, stronger effect = lower value 0.966 | S. cerevisiae deletion strains, locus YLR102C, strain apc9, stronger effect = lower value 0.984 | S. cerevisiae deletion strains, locus YLR113W, strain HOG1, stronger effect = lower value 1.03 | S. cerevisiae deletion strains, locus YLR221C, strain rsa3, stronger effect = lower value 0.994 | S. cerevisiae deletion strains, locus YLR258W, strain gsy2, stronger effect = lower value 0.988 | S. cerevisiae deletion strains, locus YLR262C, strain YPT6 (second series), stronger effect = lower value 0.889 | S. cerevisiae deletion strains, locus YLR262C, strain YPT6, stronger effect = lower value 0.75 | S. cerevisiae deletion strains, locus YLR268W, strain sec22, stronger effect = lower value 0.958 | S. cerevisiae deletion strains, locus YLR320W, strain mms22, stronger effect = lower value 0.994 | S. cerevisiae deletion strains, locus YLR330W, strain CHS5, stronger effect = lower value 0.993 | S. cerevisiae deletion strains, locus YLR342W, strain FKS1 (second series), stronger effect = lower value 1.08 | S. cerevisiae deletion strains, locus YLR342W, strain FKS1, stronger effect = lower value 0.997 | S. cerevisiae deletion strains, locus YLR357W, strain rsc2, stronger effect = lower value 0.986 | S. cerevisiae deletion strains, locus YLR370C, strain arc18, stronger effect = lower value 0.999 | S. cerevisiae deletion strains, locus YLR371W, strain rom2, stronger effect = lower value 0.984 | S. cerevisiae deletion strains, locus YLR384C, strain iki3, stronger effect = lower value 0.991 | S. cerevisiae deletion strains, locus YLR418C, strain cdc73, stronger effect = lower value 1.01 | S. cerevisiae deletion strains, locus YML016C, strain PPZ1, stronger effect = lower value 0.989 | S. cerevisiae deletion strains, locus YML032C, strain rad52, stronger effect = lower value 0.958 | S. cerevisiae deletion strains, locus YML120C, strain ndi1, stronger effect = lower value 0.993 | S. cerevisiae deletion strains, locus YML124C, strain tub3, stronger effect = lower value 0.982 | S. cerevisiae deletion strains, locus YMR058W, strain fet3, stronger effect = lower value 0.993 | S. cerevisiae deletion strains, locus YMR078C, strain ctf18, stronger effect = lower value 0.975 | S. cerevisiae deletion strains, locus YMR125W, strain sto1, stronger effect = lower value 0.984 | S. cerevisiae deletion strains, locus YMR129W, stronger effect = lower value 0.983 | S. cerevisiae deletion strains, locus YMR205C, strain PFK2, stronger effect = lower value 0.974 | S. cerevisiae deletion strains, locus YMR223W, strain ubp8, stronger effect = lower value 0.993 | S. cerevisiae deletion strains, locus YMR231W, strain pep5, stronger effect = lower value 1 | S. cerevisiae deletion strains, locus YMR307W, strain GAS1, stronger effect = lower value 1.05 and 0.989 | S. cerevisiae deletion strains, locus YNL067W, strain RPL9B, stronger effect = lower value 0.953 | S. cerevisiae deletion strains, locus YNL071W, strain lat1, stronger effect = lower value 1 | S. cerevisiae deletion strains, locus YNL128W, strain TEP1, stronger effect = lower value 0.981 and 0.986 | S. cerevisiae deletion strains, locus YNL175C, strain NOP13, stronger effect = lower value 0.995 | S. cerevisiae deletion strains, locus YNL183C, strain NPR1, stronger effect = lower value 0.943 | S. cerevisiae deletion strains, locus YNL197C, strain WHI3, stronger effect = lower value 0.99 | S. cerevisiae deletion strains, locus YNL209W, strain ssb2, stronger effect = lower value 0.994 | S. cerevisiae deletion strains, locus YNL224C, strain SQS1, stronger effect = lower value 1 | S. cerevisiae deletion strains, locus YNL233W, strain BNI4, stronger effect = lower value 0.927 | S. cerevisiae deletion strains, locus YNL248C, strain rpa49, stronger effect = lower value 1 | S. cerevisiae deletion strains, locus YNL250W, strain rad50, stronger effect = lower value 0.999 | S. cerevisiae deletion strains, locus YNL271C, strain bni1, stronger effect = lower value 0.972 | S. cerevisiae deletion strains, locus YNL298W, strain CLA4, stronger effect = lower value 0.966 | S. cerevisiae deletion strains, locus YNL307C, strain MCK1, stronger effect = lower value 0.966 | S. cerevisiae deletion strains, locus YNL322C, strain KRE1 (second series), stronger effect = lower value 0.994 | S. cerevisiae deletion strains, locus YNL322C, strain KRE1, stronger effect = lower value 0.986 and 1.01 | S. cerevisiae deletion strains, locus YNR049C, strain mso1, stronger effect = lower value 0.99 | S. cerevisiae deletion strains, locus YNR052C, strain pop2, stronger effect = lower value 0.976 | S. cerevisiae deletion strains, locus YOL006C, strain TOP1, stronger effect = lower value 0.841 | S. cerevisiae deletion strains, locus YOL012C, strain htz1 1.03 | S. cerevisiae deletion strains, locus YOL147C, strain pex11, stronger effect = lower value 0.98 | S. cerevisiae deletion strains, locus YOR001W, strain rrp6, stronger effect = lower value 0.99 | S. cerevisiae deletion strains, locus YOR061W, strain CKA2, stronger effect = lower value 0.964 | S. cerevisiae deletion strains, locus YOR069W, strain VPS5, stronger effect = lower value 0.994 | S. cerevisiae deletion strains, locus YOR070C, strain gyp1, stronger effect = lower value 0.986 | S. cerevisiae deletion strains, locus YOR080W, strain dia2, stronger effect = lower value 0.991 | S. cerevisiae deletion strains, locus YOR083W, strain WHI5 (second series), stronger effect = lower value 0.991 | S. cerevisiae deletion strains, locus YOR083W, strain WHI5, stronger effect = lower value 0.986 | S. cerevisiae deletion strains, locus YOR106W, strain vam3, stronger effect = lower value 1.01 | S. cerevisiae deletion strains, locus YOR136W, strain idh2, stronger effect = lower value 0.977 | S. cerevisiae deletion strains, locus YOR144C, strain elg1, stronger effect = lower value 0.981 | S. cerevisiae deletion strains, locus YOR184W, strain ser1, stronger effect = lower value 0.951 | S. cerevisiae deletion strains, locus YOR231W, strain MKK1, stronger effect = lower value 1.06 | S. cerevisiae deletion strains, locus YOR265W, strain rbl2, stronger effect = lower value 1.01 | S. cerevisiae deletion strains, locus YOR270C, strain vph1, stronger effect = lower value 0.97 | S. cerevisiae deletion strains, locus YOR290C, strain snf2, stronger effect = lower value 0.954 | S. cerevisiae deletion strains, locus YOR316C, strain cot1, stronger effect = lower value 0.961 | S. cerevisiae deletion strains, locus YPL051W, strain arl3, stronger effect = lower value 0.993 | S. cerevisiae deletion strains, locus YPL055C, strain LGE1, stronger effect = lower value 0.879 | S. cerevisiae deletion strains, locus YPL078C, strain atp4, stronger effect = lower value 0.994 | S. cerevisiae deletion strains, locus YPL106C, strain sse1, stronger effect = lower value 0.991 | S. cerevisiae deletion strains, locus YPL240C, strain hsp82, stronger effect = lower value 0.978 | S. cerevisiae deletion strains, locus YPL241C, strain CIN2, stronger effect = lower value 1.01 | S. cerevisiae deletion strains, locus YPL256C, strain CLN2, stronger effect = lower value 1.03 | S. cerevisiae deletion strains, locus YPR119W, strain clb2, stronger effect = lower value 0.973 | S. cerevisiae deletion strains, locus YPR141C, strain kar3, stronger effect = lower value 0.973 | S. cerevisiae deletion strains, locus YPR163C, strain tif3, stronger effect = lower value 0.988 | S. cerevisiae deletion strains, locus YPR167C, strain met16, stronger effect = lower value 0.986 | S. cerevisiae deletion strains, strain wtn01, stronger effect = lower value 0.968 | S. cerevisiae strains, strain wild type, stronger effect = lower value 0.978
